Reference: the supplement of paper PMC6555819

Tests used:
Assay in all cases: PBM binding z-score (relative to random genomic background probes); higher = stronger binding; sequences stand for … in GC…GCGATTGACAGCGTAGAATGAAGG
[1] = test system: FXR:RXRa (NR concentration 270 nM, RXRa partner concentration 90 nM)
Outline: (§1)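 Binding z-scores were set against random background probes. The data came from custom Agilent 4×180K protein-binding microarrays carrying double-stranded probes with 34-nt variable regions, incubated 1 h with ligand-free nuclear receptor dimers. Partner-specific antibodies detected binding, and scanned fluorescence was regression-normalized.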

[2] = test system: LXRa:RXRa (NR concentration 270 nM, RXRa partner concentration 90 nM)
Outline: as §1

[3] = test system: LXRa homodimer (NR concentration 270 nM)
Outline: as §1

[4] = test system: LXRb:RXRa (NR concentration 270 nM, RXRa partner concentration 90 nM)
Outline: as §1

[5] = test system: LXRb homodimer (NR concentration 270 nM)
Outline: as §1

[6] = test system: PPARa:RXRa (NR concentration 270 nM, RXRa partner concentration 90 nM)
Outline: as §1

[7] = test system: PPARg:RXRa (NR concentration 180 nM, RXRa partner concentration 90 nM)
Outline: as §1

[8] = test system: PPARg:RXRa 270nM:90nM, anti-RXR (NR concentration 270 nM, RXRa partner concentration 90 nM)
Outline: as §1

[9] = test system: PPARg:RXRa 30nM:10nM, anti-RXR (NR concentration 30 nM, RXRa partner concentration 10 nM)
Outline: as §1

[10] = test system: PPARg:RXRa 90nM:30nM, anti-RXR (NR concentration 90 nM, RXRa partner concentration 30 nM)
Outline: as §1

[11] = test system: PPARg:RXRa DBDmut IVT, anti-RXR (DBD mutation: RXRa K156A/R161A, NR concentration 270 nM, RXRa partner concentration 90 nM)
Outline: as §1

[12] = test system: PPARg:RXRa IVT, anti-PPARg (NR concentration 270 nM, RXRa partner concentration 90 nM)
Outline: as §1

[13] = test system: PPARg DBDmut:RXRa IVT, anti-PPARg (DBD mutation: PPARg1 K132A/R137A, NR concentration 270 nM, RXRa partner concentration 90 nM)
Outline: as §1

[14] = test system: PPARg DBDmut IVT, anti-PPARg (DBD mutation: PPARg1 K132A/R137A, NR concentration 270 nM)
Outline: as §1

[15] = test system: PPARg homodimer (NR concentration 180 nM)
Outline: as §1

[16] = test system: PXR:RXRa (NR concentration 270 nM, RXRa partner concentration 90 nM)
Outline: as §1

[17] = test system: PXR homodimer (NR concentration 270 nM)
Outline: as §1

[18] = test system: RARa:RXR (NR concentration 270 nM, RXRa partner concentration 90 nM)
Outline: as §1

[19] = test system: RARa homodimer (NR concentration 270 nM)
Outline: as §1

[20] = test system: RARb:RXRa (NR concentration 270 nM, RXRa partner concentration 90 nM)
Outline: as §1

Sequence	PBM binding z-score [1]	PBM binding z-score [2]	PBM binding z-score [3]	PBM binding z-score [4]	PBM binding z-score [5]	PBM binding z-score [6]	PBM binding z-score [7]	PBM binding z-score [8]	PBM binding z-score [9]	PBM binding z-score [10]	PBM binding z-score [11]	PBM binding z-score [12]	PBM binding z-score [13]	PBM binding z-score [14]	PBM binding z-score [15]	PBM binding z-score [16]	PBM binding z-score [17]	PBM binding z-score [18]	PBM binding z-score [19]	PBM binding z-score [20]
GCTAGCAGGCCATCTGGGTCACTCAATGACGGGC	0.0876	-0.178	-0.882	-0.232	-0.896	1.7	1.31	1.36	-0.319	0.57	3	3.48	-0.603	-1.04	0.0368	0.27	-0.407	0.713	-0.51	1.67
CGTCCAACGTCAATGCTAGGTCAGTGAAAGCATT	-0.119	0.271	0.545	0.323	-0.372	0.371	-0.0757	-0.424	-0.443	-0.334	0.0923	0.146	-0.91	-0.198	-0.138	0.124	-0.688	0.602	-0.434	1.33
AATACAGGGTCACTAGGCCGGAGTAGGTACGAAT	5.72	5.1	0.78	3.77	1.05	5.36	6.6	6.03	2.5	4.78	3.1	5.05	0.885	0.938	1.34	2.98	0.306	3.81	-0.208	3.97
ACTTACGGGTCAACAAGGTTATAGCACGCGTATA	6.88	4.7	0.809	4.4	1.05	6.09	5.69	5.32	2.2	4.02	3.06	4.26	1.25	1.13	2.14	4.49	1.48	4.77	1.05	4.49
TCTCGGAGGACACGAAGGTCAGAGGTTTCCAGAG	1.53	1.38	0.357	1.1	-0.91	2.12	0.856	2.22	2.35	2.2	1.38	1.27	-0.769	-0.978	1.73	2.39	1.24	2.75	0.0674	3.42
ATATGTAGGTTATGGGTCATTCAGGTTGGTTCGC	3.1	3.26	1.87	3.22	1.22	5.51	9.66	8.74	8.22	9.39	7.25	7.26	2.55	1.93	3.33	4	1.51	3.63	2.31	2.52
